Bioassay records: PubChem, National Center for Advancing Translational Sciences (NCATS)
Pf Dd2 growth: qHTS Primary assay for Inhibitors of Plasmodium falciparum Dd2 growth in vitro. P. falciparum Dd2 growth, SYBR Green, 72 h. Potency, µM (doses to about 28.9 µM), usual class: inhibitors. hit rate 4.3% among 120,000. AID 1347417, 2020; active = well fitted inhibition curve with a large enough effect; also: nearly all actives have a fitted effect of over 65% in size
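Readout: SYBR Green fluorescence, 485 nm excitation, 535 nm emission, after ~16 h lysis at 37C. Before that, Dd2-infected red cells (2.5% hematocrit) grew 72 h with compound, 29 uM top final concentration.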
Each line names hits and unclear results; the compound was inactive in the other large screens. Many of the other results were omitted from the sample, so hits are more common in it than they were.

COC(=O)[C@H](Cc1ccc(OC)cc1)NC(=O)[C@H]1CN(C(=O)c2ccc(N(C)C)cc2)CCN1C(=O)C1CCCCC1	Pf Dd2 growth 0.4µM
N#Cc1cccc(NC(=O)N2CCC[C@@H](O)[C@H](NC(=O)c3ccc(OCc4ccc(F)cc4)cc3)C2)c1	Pf Dd2 growth 5µM
CCC(=O)N1CCc2cc(CNC(=O)Cc3ccc(OC)c(OC)c3)ccc21	none
CCN1CCN(c2ncc3c(n2)CCN(Cc2cccc(F)c2F)C3)CC1	none
COc1ccc(NC(=O)c2sc3nc(-c4ccc(OC)cc4)cc(C(F)(F)F)c3c2N)cc1	none
Cc1ccsc1CN1CCCC2(Cc3ccccc3CNC2=O)C1 (configuration not stated)	none
O=C(NCc1ccc2c(c1)OCO2)c1ccc2c(c1)N(Cc1ccccc1)C(=O)c1ccccc1S2=O (configuration not stated)	none
O=C(NCc1ccco1)c1ccc2c(c1)N(Cc1ccc(Cl)cc1)C(=O)c1ccccc1S2	none
COc1ccccc1CN1COc2ccc3c(oc(=O)c4ccccc43)c2C1	Pf Dd2 growth 0.56µM
O=C(c1ccco1)N(Cc1cccnc1)c1nc2c(F)cc(F)cc2s1	none
CCN1CCN(C(=O)c2ccc3c(c2)N(Cc2ccccc2F)C(=O)c2ccccc2S3=O)CC1 (configuration not stated)	Pf Dd2 growth 0.282µM
COc1cccc(-c2ccc3c(N)c(C(=O)Nc4ccc(Cl)cc4F)sc3n2)c1	none
COCCOCC(=O)N1Cc2ccccc2OC2(CCN(C)CC2)C1	none
O=C(NCc1ccco1)N1CCOc2ccc(CN3CCc4ccccc4C3)cc2C1	none
Cc1cc2c(c(=O)n(-c3ccc(F)cc3)c(=O)n2CC(=O)Nc2ccc3c(c2)OCO3)n1C	none
COc1ccc2nc(C[C@@H]3C[C@@H](C(C)C)[C@H](CNC(=O)COCC(=O)O)C=C3C)[nH]c2c1	none
COc1ccc([C@H]2C[C@@H](O)[C@@H](O)[C@@H]2NC(=O)Nc2ccc(C(F)(F)F)cc2)cc1	Pf Dd2 growth 3.2µM
CCN(CC)C(=O)C[C@@H]1c2nc(NC(=O)CC(C)(C)C)sc2C[C@@H]2[C@](C)(CO)[C@H](O)CC[C@]21C	none
CCCSC1=NC2(CCN(C(=O)NC3CCCCC3)CC2)N=C1c1ccc(OC)cc1	Pf Dd2 growth 11µM
COC[C@@H]1CCCN1Cc1cc2ccc(C)cc2nc1-c1ccc(OC)cc1	Pf Dd2 growth 14.1µM
COc1ccc(CN2C(=Nc3ccc(OC)cc3)S[C@H]3[C@@H]2[C@@H](O)[C@H](O)C[C@@H]3C(N)=O)cc1	none
Cn1cc(CN2C[C@H](C(=O)NCc3cccc(F)c3)C[C@H]2c2cccc(C(F)(F)F)c2)cn1	Pf Dd2 growth 8.9µM
CN1CC(=O)N(c2cccnc2)Cc2c1ncnc2N1CCN(c2ncccn2)CC1	none
COCC1CCN(C(=O)[C@@H]2CN(c3cnccn3)C[C@H]2COC)CC1	none
COC1C(=O)N(c2cccc(F)c2)C12CCN(C(=O)CC1CCN(C(C)=O)CC1)CC2 (configuration not stated)	none
COc1ccc(-c2nc(C)nc3c2CCN(Cc2cncs2)CC3)cc1	none
COC(=O)c1ccc2nc(C[C@@H]3C[C@@H](C(C)C)[C@H](CNC(=O)CN(C)C)C=C3C)[nH]c2c1	none
CC(C)NC(=O)N(C1CC1)C1CCOC2(CCN(C(=O)Cc3ccccc3F)CC2)C1 (configuration not stated)	none
CCOc1ccccc1NC(=O)c1sc2nc(C)cc(C)c2c1N	none
COc1ccc(C(=O)N2CCCOCCNC(=O)CC2)cc1F	none
CS(=O)(=O)c1ccc(OCC2(CNC(=O)c3ccno3)C[C@@H](O)[C@@H](O)C2)cc1 (some centres not stated)	none
O=C(COc1ccc(-c2nnc3n2CCCC3)cc1)Nc1ccccc1	Pf Dd2 growth 7.9µM
O=C(NCCCN1CCOCC1)c1ccc2c(c1)N(Cc1ccccc1)C(=O)c1ccccc1S2	none
Cn1ccnc1C(=O)N1CC(F)(F)C[C@H]1c1nc(C2CC2)no1	none
CCc1nnc(CN(CC)C(=O)COc2ccc(Cl)cc2Cl)o1	none
CS(=O)(=O)N1CCN(c2ccc(Cl)nn2)C(=O)C1	none
O=C(CC[C@H]1NC(=O)c2ccccc2NC1=O)NCCc1nc(-c2ccccc2)cs1	none
COC(=O)N(C)Cc1ccccc1C(F)(F)F	none
O=C(C1CC1)N(C1CCOCC1)C1CCN(S(=O)(=O)c2ccc(F)c(Cl)c2)CC1	Pf Dd2 growth 10µM
CCc1ccccc1-n1nc(-c2c(C)nc3scc(CC(=O)NCCOC)n3c2=O)cc1C	none
N#Cc1ccc(C(=O)Nc2ccc(=O)n3c2[C@@H]2C[C@@H](CN(C(=O)c4ccc(F)cc4)C2)C3)cc1	none
Cc1ccc(CCNc2ncnc3onc(-c4ccc(Cl)cc4)c23)cc1	none
C[S+](=O)([O-])c1ccc(-c2nc(C(=O)N3CCOCC3)n3ccccc23)cc1	none
Clc1ccc(CCNc2nc3ccccc3c3nc(-c4ccccc4)nn23)cc1	none
COc1cc(NC(=O)CCn2ccn3nc4c(c3c2=O)CCCC4)cc(OC)c1	none
O=c1ccc(-c2cc(-c3cccc(C(F)(F)F)c3)cn3cncc23)c[nH]1	none
CCn1ccc(C(=O)N2CCC(c3noc(-c4ccccc4)n3)C2)n1 (configuration not stated)	none
COc1ccc(CN2CC3(COCC2=O)CN(c2ccc(C(F)(F)F)cn2)C3)cc1F	none
Cc1cnn(CCC(=O)N2CCCCCCNC(=O)[C@@H]3CCCC[C@@H]32)c1	none
Cc1ccccc1Nc1c(-c2ccc(O)cc2)nc2c(C)cccn12	Pf Dd2 growth 11µM
CN1[C@@H](CCC(=O)NCc2cccs2)CNC(=O)[C@@H]2[C@H]1CCN2Cc1cccc(OC(F)(F)F)c1	none
CCn1cc(C(=O)N2C[C@@H](CO)[C@H](c3ccccn3)C2)cn1	none
CCc1nc(-c2c3n(c(=O)n(Cc4ccc(F)cc4F)c2=O)CCCC3)no1	none
Cc1ccc(Cc2nc3ccccc3nc2SCC(=O)N2CCC(C)CC2)cc1	Pf Dd2 growth 10µM
NCc1cccc(-c2cc(F)cc(F)c2)c1	Pf Dd2 growth 10µM
COc1cccc2c1OCC(C(=O)NCCc1ccc(N(C)C)cc1)C2 (configuration not stated)	none
OC1CC(c2cc(N3CCC(CCn4cccn4)CC3)ncn2)C1 (configuration not stated)	none
CCCn1c(C)cnc1CC1CCN(C(=O)CC(C)C)C1 (configuration not stated)	none
O=C([C@H]1C[C@H](Oc2cccnc2)CN1C(=O)c1ccccc1)N1CCOCC1	none
Cc1ccc(S(=O)(=O)c2cn(Cc3ccccc3)c3cc(N4CCOCC4)c(F)cc3c2=O)cc1	Pf Dd2 growth 7.9µM
NCC(=O)N1CCC(N2CCCC(C(=O)NCc3ccccc3)C2)CC1 (configuration not stated)	none
C=CCNC(=O)N[C@H]1CCN(C(=O)C=C(C)C)[C@@H]1C(=O)N[C@H](Cc1ccccc1)C(N)=O	none
CCOC(=O)c1ccc(NC(=O)C2CCCN(c3ncnc4onc(-c5ccc(F)cc5)c34)C2)cc1 (configuration not stated)	Pf Dd2 growth 8.9µM
O=C(NCCc1cnccn1)c1cccc(S(=O)(=O)NC2CCOC2)c1 (configuration not stated)	none
O=C(c1cnccn1)N1CCc2nc(OCC3CC3)ccc2C1	none
Cc1cc(C(=O)N2CC(F)(F)C[C@H]2c2nc(C3CC3)no2)c(C)o1	Pf Dd2 growth 3.2µM
C[C@H]1[C@@H]2[C@@H](O)C([C@H](C)C(=O)NCc3ccccc3)CC[C@@]2(C)CC[C@@H]1NC(=O)c1ccc(C#N)cc1 (some centres not stated)	none
CC1=C[C@@H](CN2CCN(c3ncccn3)CC2)[C@H](C(C)C)C[C@H]1Cc1nnc(Cc2c[nH]c3ccccc23)o1	Pf Dd2 growth 3.5µM
Cc1cccc(CN2C(=O)c3ccccc3S(=O)(=O)c3ccc(C(=O)NCCC4=CCCCC4)cc32)c1	none
COCCNC(=O)C[C@@H]1c2nc(NC(=O)c3ccnc(Cl)c3)sc2C[C@@H]2[C@](C)(CO)[C@H](O)CC[C@]21C	none
